PubChem BioAssay
Active and inactive are the calls of the source. Unless noted, no rule for the calls is given here.

What was measured:
[1] = anti-His antibody binders, primary screen, artefact control for SMM control protein annotation, biochemical, small-molecule microarray, 635 nm fluorescence (AID 1128); details: anti-His Alexa647 antibody binding, higher = more signal;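 also: score merges feature fluorescence with signal-to-noise for each printed compound spot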
[2] = test system: Human papillomavirus type 1a E7 protein (residues 1-88); assay: HPV1a E7 small-molecule binders, primary screen, biochemical, small-molecule microarray, residues 1-88, 635 nm (AID 1129); details: small-molecule microarray binding, fluorescence 635 nm; higher = more signal
[3] = target: Focal adhesion kinase 1 (Homo sapiens) (UniProt Q05397); assay: small-molecule microarray binders of FAK, primary screen, biochemical, 635/667 nm fluorescence, BSA, DTT (AID 1130); details: PTK2 binding, 635 nm fluorescence, higher = more signal;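 also: composite of spot emission at 667 nm and signal to noise over triplicate slides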
Focal adhesion kinase 1 (Homo sapiens), sequence (Q05397 whole entry, looked up): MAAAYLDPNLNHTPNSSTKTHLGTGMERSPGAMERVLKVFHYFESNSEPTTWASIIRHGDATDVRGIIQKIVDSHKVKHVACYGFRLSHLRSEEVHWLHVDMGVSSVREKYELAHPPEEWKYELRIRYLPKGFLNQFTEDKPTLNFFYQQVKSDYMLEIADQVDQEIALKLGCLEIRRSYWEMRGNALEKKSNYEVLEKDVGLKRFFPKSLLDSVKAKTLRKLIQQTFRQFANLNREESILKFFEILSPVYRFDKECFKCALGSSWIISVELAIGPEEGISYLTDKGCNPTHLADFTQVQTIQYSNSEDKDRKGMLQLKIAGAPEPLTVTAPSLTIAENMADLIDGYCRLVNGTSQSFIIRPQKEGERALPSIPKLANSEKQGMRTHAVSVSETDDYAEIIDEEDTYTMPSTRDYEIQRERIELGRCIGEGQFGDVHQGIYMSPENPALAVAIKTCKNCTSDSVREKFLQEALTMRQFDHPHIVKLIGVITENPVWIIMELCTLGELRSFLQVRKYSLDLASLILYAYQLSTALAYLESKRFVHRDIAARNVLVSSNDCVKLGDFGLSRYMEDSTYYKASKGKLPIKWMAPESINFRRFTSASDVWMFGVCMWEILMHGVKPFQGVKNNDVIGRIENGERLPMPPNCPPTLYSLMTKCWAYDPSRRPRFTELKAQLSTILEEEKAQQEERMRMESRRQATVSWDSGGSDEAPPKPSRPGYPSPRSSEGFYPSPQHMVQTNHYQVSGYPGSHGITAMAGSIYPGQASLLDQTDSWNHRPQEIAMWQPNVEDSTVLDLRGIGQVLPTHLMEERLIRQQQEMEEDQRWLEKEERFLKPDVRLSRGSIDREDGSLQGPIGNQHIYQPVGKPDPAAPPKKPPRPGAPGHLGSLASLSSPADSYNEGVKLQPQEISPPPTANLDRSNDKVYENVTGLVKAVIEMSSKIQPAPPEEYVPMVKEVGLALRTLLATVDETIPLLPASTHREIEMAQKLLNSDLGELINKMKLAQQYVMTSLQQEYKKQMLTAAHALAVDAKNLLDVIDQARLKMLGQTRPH

[4] = test system: Fibrinogen (Alexa647-labelled); assay: fibrinogen binders on compound microarrays, profiling panel, artefact control for SMM control-protein annotation, biochemical, small-molecule microarray, 635/667 nm fluorescence (AID 1131); details: fibrinogen-A647 binding fluorescence, higher = more signal;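 also: z-score merges 667 nm fluorescence with per-spot signal-to-noise over triplicate slides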
[5] = target: Follistatin (Homo sapiens) (UniProt P19883); assay: follistatin binders on small-molecule microarrays, primary screen, biochemical, small-molecule microarray, 635/667 nm fluorescence (AID 1132); details: FST binding, 635 nm fluorescence, higher = more signal
Follistatin (Homo sapiens), sequence (P19883 whole entry, looked up): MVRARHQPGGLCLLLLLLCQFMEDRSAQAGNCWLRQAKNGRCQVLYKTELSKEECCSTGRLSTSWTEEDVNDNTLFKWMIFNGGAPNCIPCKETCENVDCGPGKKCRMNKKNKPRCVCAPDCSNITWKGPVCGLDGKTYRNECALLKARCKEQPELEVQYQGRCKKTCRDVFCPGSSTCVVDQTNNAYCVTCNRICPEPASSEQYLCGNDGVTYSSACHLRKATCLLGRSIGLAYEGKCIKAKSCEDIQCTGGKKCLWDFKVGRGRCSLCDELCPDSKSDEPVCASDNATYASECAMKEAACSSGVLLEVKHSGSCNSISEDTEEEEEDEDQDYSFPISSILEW

[6] = target: Fibroblast growth factor 2 (Homo sapiens) (UniProt P09038); assay: FGF2 binders on small-molecule microarrays, primary screen, biochemical, small-molecule microarray, 635/667 nm fluorescence (AID 1133); details: small-molecule microarray binding, FGF2, fluorescence 635/667; higher = more signal
Fibroblast growth factor 2 (Homo sapiens), sequence (P09038 whole entry, looked up): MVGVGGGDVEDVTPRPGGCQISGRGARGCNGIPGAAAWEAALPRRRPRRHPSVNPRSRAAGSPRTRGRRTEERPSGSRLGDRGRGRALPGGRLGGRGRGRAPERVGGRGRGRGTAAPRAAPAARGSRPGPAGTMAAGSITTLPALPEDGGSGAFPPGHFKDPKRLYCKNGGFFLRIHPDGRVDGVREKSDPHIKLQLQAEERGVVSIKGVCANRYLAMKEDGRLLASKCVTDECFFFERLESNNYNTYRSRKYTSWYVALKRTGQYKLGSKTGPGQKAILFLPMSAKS

[7] = mitochondrial membrane potential change in A549 cells, profiling panel, cell-based, JC-1 fluorescence, basal, 24 h, 100 nL (AID 1138); details: higher = more signal;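 also: A549 lung adenocarcinoma cells under basal conditions with no added stimulus; test concentration not given here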
[8] = test system: Lefty1; assay: Lefty1 binders on small-molecule microarrays, primary screen, biochemical, small-molecule microarray, 635/667 nm fluorescence (AID 1139); details: small-molecule microarray binding, fluorescence 635/667; higher = more signal
[9] = test system: wheat germ agglutinin (Triticum aestivum), Alexa647-labelled; assay: wheat germ agglutinin binders on compound microarrays, profiling panel, artefact control for SMM control-protein annotation, biochemical, small-molecule microarray, 635/667 nm fluorescence (AID 1140); details: WGA-A647 binding, 635 nm fluorescence, higher = more signal;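 also: score merges 667 nm feature emission with signal to noise over triplicate slides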
[10] = target: Luciferin 4-monooxygenase (Photinus pyralis) (UniProt P08659); assay: firefly luciferase enzyme inhibitors, primary screen, biochemical, luminescence, purified enzyme, 2006 set (AID 1141); details: SteadyGlo luminescence, 30 min, higher = more signal, called active from +8 up or from −8 down;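 also: cell-free assay with purified firefly luciferase at 100 ng per well in PBS; test concentration not given here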
Luciferin 4-monooxygenase (Photinus pyralis), sequence (P08659 whole entry, looked up): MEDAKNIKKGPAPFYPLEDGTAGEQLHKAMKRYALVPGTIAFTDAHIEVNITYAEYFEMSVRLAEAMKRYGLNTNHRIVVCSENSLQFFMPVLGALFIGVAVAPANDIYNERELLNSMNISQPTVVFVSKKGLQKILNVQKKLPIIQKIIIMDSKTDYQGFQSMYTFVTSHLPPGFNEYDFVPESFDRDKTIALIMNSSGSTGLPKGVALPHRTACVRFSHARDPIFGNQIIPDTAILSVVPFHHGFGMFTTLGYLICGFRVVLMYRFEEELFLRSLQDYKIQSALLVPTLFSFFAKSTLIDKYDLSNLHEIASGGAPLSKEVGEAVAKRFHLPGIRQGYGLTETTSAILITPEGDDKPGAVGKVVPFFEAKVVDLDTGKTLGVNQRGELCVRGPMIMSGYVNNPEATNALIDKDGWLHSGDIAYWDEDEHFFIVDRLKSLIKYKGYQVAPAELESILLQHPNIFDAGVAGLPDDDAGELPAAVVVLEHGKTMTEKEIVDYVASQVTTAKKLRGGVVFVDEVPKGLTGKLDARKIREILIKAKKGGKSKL

[11] = test system: Wnt5a (protein binding on small-molecule microarray); assay: Wnt5a binders on small-molecule microarray, primary screen, biophysical, 635/667 nm fluorescence (AID 1142); details: 635 nm fluorescence, higher = more signal;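 also: fluorescence read at 667 nm with signal to noise per printed feature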
[12] = cell viability in Huh7 cells, primary screen, cytotoxicity control for HCV replication inhibitor project, CellTiter-Glo luminescence, basal, 48 h (AID 1143); details: Huh7 HCV replicon, higher = more signal, called active from +8 up or from −8 down;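 also: Huh7 hepatoma cells carrying a hepatitis C replication reporter with no stimulus; test concentration not given here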
[13] = P. aeruginosa biofilm formation inhibitors, primary screen, PAO1 strain, BacTiter-Glo luminescence, LB-PBS (AID 1144); details: 12 h, higher = more signal
[14] = CREB reporter modulators without forskolin, primary screen, cell-based, PC12, CRE-LacZ reporter, unstimulated (AID 1145); details: no forskolin, luminescence, 4.5 h, higher = more signal, called active from +8 up or from −8 down
[15] = CREB reporter modulators under forskolin, primary screen, cell-based, PC12, CRE-LacZ reporter, forskolin-stimulated (AID 1146); details: luminescence, 4.5 h, higher = more signal, called active from +8 up or from −8 down;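 also: PC12 cells with 6xCRE LacZ reporter stimulated by forskolin 10 µM; beta-galactosidase reporter signal reflecting CREB driven transcription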
[16] = target: Streptavidin (Streptomyces avidinii) (UniProt P22629); assay: streptavidin binders on small-molecule microarray, primary screen, artefact control for SMM compound annotation, biophysical, 635/667 nm fluorescence (AID 1147); details: streptavidin binding, higher = more signal;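 also: signal reflects streptavidin binding to arrayed compounds as a control protein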
Streptavidin (Streptomyces avidinii), sequence (P22629 whole entry, looked up): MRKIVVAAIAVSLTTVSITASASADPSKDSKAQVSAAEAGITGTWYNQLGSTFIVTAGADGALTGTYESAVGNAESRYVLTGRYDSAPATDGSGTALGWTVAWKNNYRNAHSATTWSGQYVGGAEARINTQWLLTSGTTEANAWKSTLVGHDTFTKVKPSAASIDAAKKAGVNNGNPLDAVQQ

[17] = small-molecule binders of probe aInhba, primary screen, biochemical, small-molecule microarray, 635/667 nm fluorescence (AID 1148); details: higher = more signal;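 also: score merges 667nm spot fluorescence with signal-to-noise for antibody binding to printed compounds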
[18] = target: Torsin-1A (Homo sapiens) (UniProt O14656); assay: torsin A binders from cell lysate, primary screen, small-molecule microarray, wild-type, 635/667 nm (AID 1149); details: COS7 hTOR1A-WT lysate, 635 nm fluorescence, higher = more signal
Torsin-1A (Homo sapiens), sequence (O14656 whole entry, looked up): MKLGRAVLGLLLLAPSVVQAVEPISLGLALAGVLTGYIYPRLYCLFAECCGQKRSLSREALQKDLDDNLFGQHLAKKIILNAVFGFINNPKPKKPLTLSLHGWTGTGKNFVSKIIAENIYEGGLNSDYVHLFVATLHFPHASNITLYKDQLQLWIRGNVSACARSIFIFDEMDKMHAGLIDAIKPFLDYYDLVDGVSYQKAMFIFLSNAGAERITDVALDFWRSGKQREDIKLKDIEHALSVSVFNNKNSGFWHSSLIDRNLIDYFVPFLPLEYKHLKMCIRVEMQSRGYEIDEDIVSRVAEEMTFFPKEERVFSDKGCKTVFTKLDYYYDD

[19] = target: Torsin-1A (Homo sapiens) (UniProt O14656); assay: small-molecule binders of mutant TOR1A in lysate, primary screen, cell lysate, small-molecule microarray, COS7 lysate, 635/667 nm fluorescence (AID 1150); details: COS7 hTOR1A mutant lysate, 635 nm fluorescence, higher = more signal;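 also: score pools 667 nm emission and signal to noise measuring lysate protein binding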
[20] = test system: Sonic hedgehog protein (Shh); assay: small-molecule binders of Shh protein, primary screen, biochemical, small-molecule microarray, 635/667 nm fluorescence (AID 1151); details: small-molecule microarray binding, 635 nm fluorescence; higher = more signal;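 also: Shh protein binding to compounds spotted on small-molecule microarray slides; score combines spot fluorescence intensity with signal-to-noise across triplicate slides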

SMILES | composite z-score [1] | composite z-score [2] | composite z-score [3] | composite z-score [4] | composite z-score [5] | composite z-score [6] | z-score [7] | composite z-score [8] | composite z-score [9] | z-score [10] | composite z-score [11] | z-score [12] | z-score [13] | z-score [14] | z-score [15] | composite z-score [16] | composite z-score [17] | composite z-score [18] | composite z-score [19] | composite z-score [20]
CCCC=C(CCC)[C@@H](NS(=O)(=O)c1cccc(C(F)(F)F)c1)c1ccc(C(=O)OC)cc1 | 0.54 | 0.4 | -0.209 | 0.436 | 0.572 | 0.319 | 0.622 | 0.0304 | 0.295 | 2.82 (inactive) | 1.16 | 0.0804 (inactive) | -0.109 (inactive) | -0.182 (inactive) | -0.547 (inactive) | 0.0276 | 1.43 | 0.258 | -0.223 | 0.116
COC(=O)[C@@]1(Cc2ccc(OC)cc2)[C@H]2c3cc(C(=O)N(C)C)n(Cc4ccc(C)c(F)c4F)c3C[C@H]2CN1C(=O)c1ccccc1 | 0.158 | 0.713 | 0.0211 | 0.746 | -0.266 | -0.869 | 0.0287 | -0.826 | 0.546 | 2.24 (inactive) | 0.109 | -1.49 (inactive) | -0.763 (inactive) | 1.53 (inactive) | 1.24 (inactive) | 0.569 | 0.0179 | -0.124 | -0.0724 | -1.09
NC(=O)NCC#Cc1ccc2c(c1)[C@]1(C(=O)N2)[C@H](c2ccccc2OCCO)N2[C@H](c3ccccc3)[C@H](c3ccccc3)OC(=O)[C@H]2[C@@H]1C(=O)N1CCN(c2ncccn2)CC1 | 0.997 | 1.19 | 0.695 | 0.814 | 1.08 | 1.03 | -0.77 | 0.347 | 0.438 | -0.538 (inactive) | -0.186 | -4.21 (inactive) | -0.681 (inactive) | -0.0515 (inactive) | 0.889 (inactive) | 0.182 | -0.0762 | 0.0759 | 0.272 | 0.831
Cc1ccc([C@@H]2CC=C(C(=O)O)[C@H](c3ccccc3)N2S(=O)(=O)c2ccc(C)cc2)cc1 | 2.65 | 1.24 | 0.574 | 0.894 | -0.358 | -0.847 | -1.47 | -0.691 | 1.35 | 1.33 (inactive) | 0.382 | -0.385 (inactive) | 0.134 (inactive) | 0.332 (inactive) | -0.311 (inactive) | 1.77 | 0.277 | 0.385 | 0.528 | 0.157
C=CCC(OC(C)=O)[C@@H]1[C@@H](N(Cc2cccc3ccccc23)C(=O)c2ccc(C)cc2)c2cc(OCCCO)ccc2N1C(=O)c1ccc(-c2ccccc2)cc1 (stereo not given in full) | -0.215 | -0.0588 | -0.0095 | -0.5 | 0.679 | 0.26 | 2.6 | -0.0451 | -0.285 | -1.18 (inactive) | -0.0459 | -0.552 (inactive) | 0.528 (inactive) | 0.455 (inactive) | 0.289 (inactive) | 0.425 | -0.0719 | 0.0621 | -0.213 | 0.0891
C#C[C@H](O[Si](C#Cc1ccccc1)(C(C)C)C(C)C)c1ccccc1 | 0.126 | -0.581 | -0.515 | -0.664 | -0.89 | -0.487 | -1.47 | -0.126 | -0.242 | 0.645 (inactive) | -0.0449 | -1.33 (inactive) | -0.368 (inactive) | -0.258 (inactive) | 6.27 (inactive) | -0.636 | -0.242 | -0.234 | -0.543 | -0.154
O=C1c2ccccc2[C@@]2(Cc3ccccc3N(CC(F)(F)F)C2=O)[C@H](c2ccc(CO)cc2)N1C1CCCCC1 | -0.194 | -0.07 | -0.103 | -0.243 | 1.06 | 1.06 | 0.835 | 0.531 | -0.643 | -0.637 (inactive) | 0.327 | -0.323 (inactive) | 0.00188 (inactive) | -0.168 (inactive) | -0.838 (inactive) | -0.256 | 0.207 | 0.17 | -0.309 | 0.522
C=CCOC(=O)[C@@H]1[C@H]2C(=O)O[C@H](c3ccccc3)[C@H](c3ccccc3)N2[C@H](c2ccc(OCCOC(=O)[C@H]3C[C@H]4C(=O)N[C@@H](CCCCNC(C)=O)C(=O)N4[C@H]3c3ccc(O)cc3)cc2)[C@@]12C(=O)Nc1ccc(I)cc12 | 1.21 | 0.894 | -0.145 | 0.852 | 1.08 | 1.7 | -0.815 | 1.08 | 0.115 | -0.608 (inactive) | 0.728 | -0.317 (inactive) | 0.645 (inactive) | 0.549 (inactive) | 0.906 (inactive) | 0.0984 | 0.0073 | 1.32 | 1.29 | 2.07
CCOC(=O)C1=C[C@@H](c2ccccc2)N(S(=O)(=O)c2ccc(C)cc2)[C@H]1c1ccc(F)cc1 | 0.986 | 1.14 | 1.23 | 0.995 | 1.06 | 0.47 | 0.994 | 0.207 | 1.08 | 1.54 (inactive) | 0.0679 | -3.77 (inactive) | 0.449 (inactive) | -0.826 (inactive) | -0.552 (inactive) | 0.95 | 0.225 | 0.347 | 0.431 | 0.488
